# PubChem BioAssay
# Calls of active or inactive are those of the source.
# Test: basal 3T3-L1 adipocyte mitochondrial potential changes, profiling panel, cell-based, JC-1 fluorescence, 3T3-L1 adipocytes, 24 h, 100 nL compound (AID 1168)
# Conditions: JC-1 mitochondrial fluorescence, higher = more signal, called active from +8 up or from −8 down
# Further: test concentration not given here.
row,Structure (SMILES),z-score
1,CC(C)=CCN(C(=O)C#Cc1ccccc1)[C@H](CO)c1ccccc1,0.983 (inactive)
2,CCCC[C@@H]1C[C@H]1[C@@H](NC(=O)Cc1ccccc1)c1ccc(Cl)cc1,-1.27 (inactive)
3,O=C1C2C=CC(C(O)c3ccc([N+](=O)[O-])cc3)N(Nc3ccccc3)C2C(=O)N1c1ccccc1 (stereo unspecified),-0.886 (inactive)
4,O=C1C2C=CC(C(O)C(c3ccccc3)c3ccccc3)N(Nc3ccccc3)C2C(=O)N1c1ccccc1 (stereo unspecified),-1.64 (inactive)
5,CC(C)CNC(=O)[C@@]1(C)c2ccccc2C(=O)N(Cc2cc(F)cc(C(F)(F)F)c2)[C@H]1c1ccc(CO)cc1,-0.175 (inactive)
6,Cc1c(NC(=O)/C(C#N)=C/c2ccc(Cl)cc2)c(=O)n(-c2ccccc2)n1C,0.585 (inactive)
7,CN1C(=O)[C@]2(CCS(=O)(=O)c3ccccc3)N=C(c3ccc(OCCCO)cc3)O[C@@H]2c2ccccc21,-0.466 (inactive)
8,COc1cccc(C[C@H]2C[C@@H](CO[Si](C(C)C)(C(C)C)C(C)C)N3C(=O)[C@@]4(C(C)=O)O[C@@]23[C@@H]2C(=O)N(C)C(=O)[C@@H]24)c1,1.29 (inactive)
9,CC(=O)n1cc(C(O)C2C=CC3C(=O)N(c4ccccc4)C(=O)C3N2Nc2ccccc2F)c2ccccc21 (stereo unspecified),-1.2 (inactive)
10,CC=CC(O)C1C=CC2C(=O)N(C)C(=O)C2N1NC(=O)OC(C)(C)C (stereo unspecified),-0.238 (inactive)

# Test: basal RPMI8226 mitochondrial membrane potential changes, profiling panel, cell-based, JC-1 fluorescence, 24 h, 100 nL compound (AID 1169)
# Conditions: RPMI8226 myeloma, JC-1 mitochondrial potential fluorescence, higher = more signal
row,Structure (SMILES),z-score
1,CCCCC(=C=CC[C@@H](O)c1cccc(OCCO)c1)CCO,0.044
2,C=CCOC(=O)[C@@H]1[C@H]2C(=O)O[C@H](c3ccccc3)[C@H](c3ccccc3)N2[C@H](c2ccc(OCCOC(=O)[C@H]3C[C@H]4C(=O)NCC(=O)N4[C@H]3c3ccc(O)cc3)cc2)[C@@]12C(=O)Nc1ccc(I)cc12,-0.772
3,CN1C=C(C(=O)OCCS(C)(=O)=O)C(C(=O)OCCS(C)(=O)=O)=CC(CCCO)=CC1c1ccc(CN2CCCC2)cc1 (stereo unspecified),1.33
4,COCCOC(=O)N1C(=O)[C@@]2(c3cc(C#CC4(O)CCCCCC4)ccc31)[C@H](C(=O)N1CCc3cc(OC)c(OC)cc3C1)[C@H]1C(=O)O[C@H](c3ccccc3)[C@H](c3ccccc3)N1[C@@H]2c1ccc(O)cc1,-1.06
5,O=C1O[C@@H](c2ccccc2)[C@@H](c2ccccc2)N2[C@@H](c3ccc(OCCO)cc3)[C@]3(C(=O)Nc4ccc(C#CCCO)cc43)[C@@H](C(=O)Nc3nc4ccccc4s3)[C@H]12,-1.06
6,COCCCNC(=O)[C@@H]1c2ccccc2C(=O)N(C2CCCCC2)[C@H]1c1ccc(CO)cc1,0.107
7,C=CC[C@]1(C(=O)NCc2ccccc2)COC(c2ccc(OCCCO)cc2)=N1,-0.4
8,CN(C)CCCNC(=O)[C@@]1(Cc2ccccc2I)c2ccccc2C(=O)N(Cc2ccccc2)[C@H]1c1ccc(CO)cc1,-0.681
9,COc1cccc(OC)c1C(=O)O[C@H]1[C@@H]2OC(=O)[C@H](Cc3cccc(Br)c3)C/C=C/C[C@@H](Cc3cccc(Br)c3)C(=O)O[C@H]2[C@@H](OC)O[C@@H]1CO,-0.735
10,[N-]=[N+]=NCc1ccccc1C[C@]1(C(=O)NCc2ccccc2)N=C(c2ccc(OCCCO)cc2)O[C@H]1c1ccccc1CN=[N+]=[N-],-0.899
11,COCCOC(=O)N1C(=O)[C@@]2(c3cc(C#Cc4ccc(OC)cc4)ccc31)[C@H](c1ccc(OCCO)cc1)N1[C@H](c3ccccc3)[C@H](c3ccccc3)OC(=O)[C@H]1[C@@H]2C(=O)N1CCCCCCC1,-0.684
12,Cc1ccc(S[C@]2(C(=O)NC3CC3)CC(=O)N(Cc3cc(C(F)(F)F)cc(C(F)(F)F)c3)[C@@H]2c2ccc(CO)cc2I)cc1,-0.921
13,CC1(C)OC[C@@]23C=C(Br)[C@@H](C[C@H]12)[C@@]1(CO1)C3=O,0.855
14,CCOC(=O)C1=CC[C@@H](c2ccccc2)N(S(=O)(=O)c2ccc(C)cc2)[C@H]1C#N,-0.441
15,COc1ccccc1CN1C(=O)c2ccccc2[C@](Cc2ccccc2I)(C(=O)NCCCN(C)C)[C@@H]1c1ccc(CO)cc1,-1.03
16,CCCC=C(CCC)[C@@H](NC(=O)c1ccco1)c1ccc(C(=O)OC)cc1,-0.736
17,CC(C)(C)OC(=O)CC[C@]1(C(N)=O)N=C(c2ccc(OCCCO)cc2)O[C@H]1c1ccccc1CN=[N+]=[N-],0.469
18,COc1ccc(NN2C(C(O)c3cc(C(F)(F)F)cc(C(F)(F)F)c3)C=CC3C(=O)N(C4CCCCC4)C(=O)C32)cc1 (stereo unspecified),0.139

row,Structure (SMILES),z-score
1,COc1ccc(CCNC(=O)[C@@]2(C)c3ccccc3C(=O)N(Cc3cc(C(F)(F)F)cc(C(F)(F)F)c3)[C@H]2c2ccc(CO)cc2)cc1,-0.428
2,CC(C)C(=C=CC[C@@H](O)c1ccc(OCCO)cc1)CCO,-0.21
3,C=CCC(OC(C)=O)[C@@H]1[C@@H](N(Cc2cc3ccccc3o2)C(=O)c2ccc(-c3ccccc3)cc2)c2cc(OCCCO)ccc2N1C(=O)c1ccc2ccccc2n1 (stereo partly specified),-0.202
4,CC(C)c1ccc(NN2C(C(O)C(C)C)C=CC3C(=O)N(c4ccccc4)C(=O)C32)cc1 (stereo unspecified),-0.692
5,CCCC[C@H]1OB(O)C[C@H]2C1=C(COC)C[C@H]1C(=O)C=CC(=O)[C@H]12,-0.59
6,COc1ccc([Si](C)(C)[C@H]2[C@H](CCn3cc([C@H](O)c4ccccc4)nn3)O[C@@]3(C(=O)N(c4ccccc4)c4ccccc43)[C@@H]2C)cc1,-0.932
7,N#Cc1ccc(C(O)C2C=CC3C(=O)NC(=O)C3N2Nc2ccccn2)cc1 (stereo unspecified),0.274
8,O=C1C2C=CC(C(O)c3cccs3)N(Nc3ccccc3)C2C(=O)N1c1ccccc1 (stereo unspecified),-0.18
9,CC(C)=CCN(C(=O)C#Cc1ccccc1)[C@H](CO)c1ccccc1,-1.24
10,CCCC[C@@H]1C[C@H]1[C@@H](NC(=O)Cc1ccccc1)c1ccc(Cl)cc1,-0.906
11,O=C1C2C=CC(C(O)c3ccc([N+](=O)[O-])cc3)N(Nc3ccccc3)C2C(=O)N1c1ccccc1 (stereo unspecified),-1.01
12,O=C1C2C=CC(C(O)C(c3ccccc3)c3ccccc3)N(Nc3ccccc3)C2C(=O)N1c1ccccc1 (stereo unspecified),-0.305
13,CC(C)CNC(=O)[C@@]1(C)c2ccccc2C(=O)N(Cc2cc(F)cc(C(F)(F)F)c2)[C@H]1c1ccc(CO)cc1,-0.638
14,Cc1c(NC(=O)/C(C#N)=C/c2ccc(Cl)cc2)c(=O)n(-c2ccccc2)n1C,-0.0999
15,CN1C(=O)[C@]2(CCS(=O)(=O)c3ccccc3)N=C(c3ccc(OCCCO)cc3)O[C@@H]2c2ccccc21,-0.852
16,COc1cccc(C[C@H]2C[C@@H](CO[Si](C(C)C)(C(C)C)C(C)C)N3C(=O)[C@@]4(C(C)=O)O[C@@]23[C@@H]2C(=O)N(C)C(=O)[C@@H]24)c1,-0.846
17,CC(=O)n1cc(C(O)C2C=CC3C(=O)N(c4ccccc4)C(=O)C3N2Nc2ccccc2F)c2ccccc21 (stereo unspecified),0.408
18,CC=CC(O)C1C=CC2C(=O)N(C)C(=O)C2N1NC(=O)OC(C)(C)C (stereo unspecified),0.397
